{"source": "paper PMC5540273", "about": "(PLoS ONE, 2017);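 note: kd values determined as follow-up on hits from a single-replicate KINOMEscan panel screen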", "key": {"[1]": {"system": "T1, RSK1(Kin.Dom.2-C-terminal)", "T1 construct": "gene RPS6KA1"}, "[2]": {"system": "T2, RSK4(Kin.Dom.2-C-terminal)", "T2 construct": "gene RPS6KA6"}}, "data": [{"smiles": "CNc1ncnc2[nH]ncc12", "note": "[SKF-18355]", "values": [{"measurement": "Kd", "setting": "ROCK1", "result": 380, "unit": "nM"}, {"measurement": "Kd", "setting": "ROCK2", "result": 330, "unit": "nM"}]}, {"smiles": "CCCCCc1nc2c(N)ncnc2n1CCCCC", "note": "[SKF-97255]", "values": [{"measurement": "Kd", "setting": "ROCK1", "result": 280, "unit": "nM"}]}, {"smiles": "CC(C)(C)n1cnc2c(N)ncnc21", "note": "[SKF-97359]", "values": [{"measurement": "Kd", "setting": "[1]", "result": "> 10000", "unit": "nM"}, {"measurement": "Kd", "setting": "SgK110", "result": "> 10000", "unit": "nM"}]}, {"smiles": "CN1c2ccc(NCc3ccc(F)cc3)cc2-c2c(cnn2C)S1(=O)=O", "values": [{"measurement": "Kd", "setting": "[2]", "result": "> 10000", "unit": "nM"}]}, {"smiles": "CN1c2ccc(CNc3ccc(F)cc3)cc2-c2c(cnn2C)S1(=O)=O", "values": [{"measurement": "Kd", "setting": "SGK2", "result": "> 10000", "unit": "nM"}]}, {"smiles": "CSc1ccc(-c2cc3ncnc(SCC(=O)O)c3s2)cc1", "values": [{"measurement": "Kd", "setting": "SRPK2", "result": "> 10000", "unit": "nM"}]}, {"smiles": "COc1ccc(Nc2nccc(N3CCC(NC(=O)Nc4cc(C)ccc4C)C3)n2)cc1", "note": "(centres unmarked) [GSK1379741]", "values": [{"measurement": "Kd", "setting": "STK36", "result": 1600, "unit": "nM"}]}, {"smiles": "Cn1ccc2ncnc(Oc3ccc(NC(=O)Nc4ccncc4)c(Cl)c3)c21", "values": [{"measurement": "Kd", "setting": "STK39", "result": "> 10000", "unit": "nM"}]}, {"smiles": "O=C(NCCNc1ccnc(Nc2ccc(F)cc2)n1)c1cc2ccccc2s1", "note": "[GSK1379874]", "values": [{"measurement": "Kd", "setting": "TESK1", "result": "> 10000", "unit": "nM"}]}]}
